High-throughput results (PubChem BioAssay)
TDP1 cell noCPT: qHTS for Inhibitors of human tyrosyl-DNA phosphodiesterase 1 (TDP1): qHTS in cells in absence of CPT. 420,000 compounds, 15% hits. DT40 Tdp1-/- hTDP1 cells, no CPT, ATP luminescence, 48 h. AID 686978, 2013. Potency, µM (series often up to 46.2 µM), for the others: top-dose activity change, negative = growth inhibition, usual class: inhibitors; also: potency is read from the fitted curve at half-maximal effect; nearly all actives have a fitted effect of over 55% in size
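Seeded 400 DT40-hTDP1 cells/well (vehicle DMSO, no 20 nM CPT); pinned compounds; ≥48 hr at 37 °C; CellTiter-Glo luminescence as viability measure.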
TDP1 block: TDP1 (human) enzyme inhibition; Q9NUW8; recombinant TDP1, AlphaScreen DNA substrate cleavage; Potency, µM (highest dose often 130 µM), for the others: at the top dose activity change, negative = inhibition, usual class: inhibitors; 350,000 compounds, 0.28% hits; AID 485290; also: potency is read from the fitted curve at half-maximal effect; nearly all actives have a fitted effect of over 40% in size
Target sequence (Q9NUW8 whole entry, looked up): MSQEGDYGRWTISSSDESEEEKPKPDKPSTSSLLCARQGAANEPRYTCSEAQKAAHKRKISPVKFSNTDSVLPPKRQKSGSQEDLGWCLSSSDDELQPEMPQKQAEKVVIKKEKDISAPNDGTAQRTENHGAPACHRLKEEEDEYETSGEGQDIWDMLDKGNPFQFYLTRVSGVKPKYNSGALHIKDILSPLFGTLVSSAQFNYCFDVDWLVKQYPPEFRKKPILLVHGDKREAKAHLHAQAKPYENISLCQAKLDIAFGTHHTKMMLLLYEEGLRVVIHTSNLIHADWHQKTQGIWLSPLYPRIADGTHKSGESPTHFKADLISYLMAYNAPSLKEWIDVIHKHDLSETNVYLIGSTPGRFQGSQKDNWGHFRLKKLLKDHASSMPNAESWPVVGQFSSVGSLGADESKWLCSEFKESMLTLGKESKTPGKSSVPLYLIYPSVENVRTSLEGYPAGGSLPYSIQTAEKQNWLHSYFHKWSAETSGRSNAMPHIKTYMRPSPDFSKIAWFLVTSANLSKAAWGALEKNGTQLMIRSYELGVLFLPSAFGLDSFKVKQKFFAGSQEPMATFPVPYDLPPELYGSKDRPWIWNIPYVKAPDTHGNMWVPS
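Steps: enzyme plus compound, 15 min RT; add biotin/phosphotyrosine-FITC oligonucleotide (15 nM final), react 5 min; add donor/acceptor beads (10 ug/ml final), 10 min; read AlphaScreen. Tdp1 at 1 nM final.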
ELG1 repair inh: blocks ELG1-dependent DNA repair in HEK293T cells; HEK293T ELG1-luciferase reporter, luminescence, 16 h; DNA damage induced by 5-fluorouridine; 330,000 compounds, 2.3% hits; Potency, µM (highest dose often 46.1 µM), inactives show at the top dose activity change, negative = inhibition, usual class: inhibitors; AID 504467; also: potency is read from the fitted curve at half-maximal effect; nearly all actives have a fitted effect of over 55% in size
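In this reporter screen, reduction of luminescence relative to DMSO vehicle indicated activity. Compounds and 5-fluorouridine were added together to 2,000 cells per well, incubated for 16 hr at 37 °C, then developed with ONE-Glo.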
IL-1B inflam inh: inflammasome signaling inhibition, IL-1 beta readout; THP-1 LPS/ATP IL-1B secretion, AlphaLISA, 16 h; active compounds read low; activity change, % at 57.5 µM; 360,000 compounds, 4.7% hits; in the data active = activity change below about -50%; inconclusive = mostly about -30% to -49%
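Secreted IL-1B measured by AlphaLISA bead assay after 16 h compound exposure of THP-1 cells; compounds (final up to 57.5 uM) added 1 h before LPS (250 ng/mL) and ATP (1.25 mM) stimulation; lower signal means less secretion.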
Giardia killer: kills Giardia lamblia; activity change, % at 7.66 µM, hits read low; AID 540267; Giardia lamblia trophozoite viability; 340,000 compounds, 0.15% hits; in the data active = activity change below about -80%; inconclusive = between about -30% and that limit;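 also: parasites exposed to compound for two days anaerobically before the ATP read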
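Giardia lamblia trophozoites (100 cells/well) were incubated with compounds for 48 h at 37 deg C under anaerobic conditions. Viability was read as ATP content by one-step luminescence after 15-30 min at room temperature.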
TDP1 cell CPT: growth inhibition of DT40 Tdp1-/-;hTDP1 cells with camptothecin (screen for TDP1 inhibitors); chicken DT40 Tdp1-/-;hTDP1 cells + 20 nM CPT, ATP luminescence, 48 h; 420,000 compounds, 12% hits; Potency, µM (highest dose often 46.2 µM), for inactives: top-dose activity change, negative = growth inhibition, hits mostly inhibitors; also: potency is read from the fitted curve at half-maximal effect; nearly all actives have a fitted effect of over 55% in size
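Chicken DT40 Tdp1-/- cells complemented with human TDP1, 400 cells/well, exposed to compounds plus 20 nM camptothecin for at least 48 h at 37 C; viability read as ATP content by CellTiter-Glo luminescence.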
* marks the source's active call; other numbers are inactive results; ? = inconclusive; · = not tested or not shown; ! = repeats disagree; [ ] = dose if it differs, or a comment. An excerpt weighted towards active compounds, which were near 19% of everything screened. Unless noted, calls follow the shape of the dose curve; as a rule, active = well fitted curve in the direction sought with a large enough effect; inconclusive = small, poorly fitted or top-dose-only effect, or another doubt; inactive = no such curve, though single readings can be large; an effect the other way counts as inactive or inconclusive. % is scaled to controls: 0 for no effect and ±100 for the full control effect.

SMILES	TDP1 cell noCPT	TDP1 block	ELG1 repair inh	IL-1B inflam inh	Giardia killer	TDP1 cell CPT
Cc1ccc(S(=O)(=O)N2CCN(Cc3nc4ccc(C)cc4o3)CC2)cc1	?	1%	·	·	·	-26%
CCOC(=O)C(CC)n1cnc2c(nnn2-c2ccc(F)cc2)c1=O (stereo unspecified)	-2%	·	?	19	-17	-2%
COc1ccc(C=O)cc1COc1ccc(NC(C)=O)cc1	·	-2%	·	·	·	·
O=C(c1ccc(=O)[nH]c1)N1CCCc2ccccc21	10%	·	0%	0	?	-9%
CN(C)C(=S)NCc1ccccc1	10µM*	4%	-1%	5	12	23µM*
Cc1ccc(C(C)C)c(OCC(=O)Nc2c(C(=O)c3ccc(F)cc3)oc3ccccc23)c1	-9%	2%	·	·	·	-5%
C[C@H]1CN([C@@H](C)CO)S(=O)(=O)c2ccc(Br)cc2O[C@H]1CN(C)Cc1ccccc1F	23µM*	·	·	?	·	16µM*
CCOc1ccc2nc(SCC(=O)NNC(=O)c3ccco3)c(C)cc2c1	-14%	8%	?	-2	11	-15%
CCOc1ccc(-n2nc3ccc(NC(=O)c4ccc5c(c4)OCCO5)cc3n2)cc1	5.8µM*	0%	?	-6	-4	3.3µM*
CCOC(=O)N1CCN(C2=C(NS(=O)(=O)c3ccc(Br)cc3)C(=O)c3ccccc3C2=O)CC1	16µM*	·	·	13	·	12µM*
COc1ccc(S(=O)(=O)N(CCc2ccccc2)CC(=O)N/N=C/c2ccc3c(c2)OCO3)cc1	?	4%	16µM*	-1	-4	?
CCS(=O)(=O)Nc1cccc(-c2ccc3nnc(-c4cccnc4)n3n2)c1	?	7%	-8%	-54*	-7	21µM*
CCC/C=C(\CCC)C(NC(=O)c1ccccc1)c1ccc(C(=O)OC)cc1 (stereo unspecified)	·	1%	·	·	·	·
Cc1ccsc1CNC(=O)C1(C)CCCN1CC(C)C (stereo unspecified)	?	·	·	11	·	15µM*
O=C(NCCc1ccccc1)c1ccc(Cl)cc1[N+](=O)[O-]	-14%	·	?	-8	?	-2%
Cc1ccc(CNC(=O)c2ccc(N3CCCC3=O)cc2)cc1	-2%	-1%	?	-11	1	-5%
Cc1cc2c(s1)c1cnn(Cc3ccc(Cl)cc3)c(=O)c1n2C	·	35µM*	·	·	·	·
O=C1CCCc2nc(N3CCN(C(=O)c4ccco4)CC3)ncc21	20%	1%	?	59	-6	0%
CC1(C)C(=O)N(c2ccccc2)C1c1ccccc1O (stereo unspecified)	16µM*	·	?	-4	-30	?
COc1ccc(N2CCN(C(=O)CSc3nnc(-c4cccnc4)n3-c3ccc(F)cc3)CC2)cc1	21µM*	0%	?	-18	-9	?
CN(C)c1ccc(CNc2nc3cc(-c4ccc(F)cc4)sc3c(=O)n2C)cc1	?	·	·	10	·	?
O=C(NCc1cccnc1)C1CCN(Cc2cc3ccccc3n2Cc2ccccc2)CC1	13µM*	5%	·	·	·	?
CCCc1nnc(NC(=O)C2CCN(C(=O)c3ccco3)CC2)s1	-9%	7%	1%	13	?	-4%
N#CCCn1cc(/C=N/O)c(-c2ccc(Cl)cc2)n1	-6%	6%	-4%	-23	10	-16%
NC(=O)c1c(NC(=O)c2cccs2)sc2c1CCCCCC2	?	0%	?	-84*	-5	?
SMILES	TDP1 cell noCPT	TDP1 block	ELG1 repair inh	IL-1B inflam inh	Giardia killer	TDP1 cell CPT
CCOc1ccc2nc(NC(=O)c3nc(SCc4ccc(C)cc4)ncc3Cl)sc2c1	-3%	-5%	·	·	·	-1%
Cc1ccnc(NC(=O)c2cc(-c3ccc(Cl)s3)nc3ccccc23)c1	18µM*	-11%	?	11	16	10µM*
O=C(C1=C[C@H](c2ccccc2)C[C@H](OCCCCO)O1)N1CCN(Cc2ccc3c(c2)OCO3)CC1	-34%	4%	-9%	-9	-2	?
COC(=O)c1ccc(C(=O)OC)c(NC(=O)CSc2cccc[n+]2[O-])c1	0.73µM*	8%	?	90	-5	0.92µM*
CCOC(=O)N1CCN(C(=O)CN(Cc2ccc(Cl)cc2)S(=O)(=O)c2ccccc2)CC1	21µM*	6%	?	-11	-2	?
O=C(Nc1ccc(N2CCCCC2)c(Cl)c1)c1ccc(N2CCOCC2)c([N+](=O)[O-])c1	13µM*	1%	-29%	-13	3	18µM*
O=C(CCCN1C(=O)S/C(=C\c2ccccc2)C1=O)NNC(=O)c1ccccc1O	9.2µM*	7%	?	29	19	12µM*
COc1cccc([C@@H]2CC=C(C(=O)O)[C@H](c3ccc(Br)cc3)N2S(=O)(=O)c2ccc(C)cc2)c1	-7%	2%	-8%	35	-27	0%
